Holding throughout (assay): qHTS profiling for inhibitors of Plasmodium falciparum proliferation (AID 504749); note: nearly all actives have a fitted effect of over 60% in size
What all share (conditions): P. falciparum in erythrocytes, SYBR Green DNA, 72 h; series mostly up to 12.8 µM

One assay has as its system CP185. The procedure, abridged:
(§1)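 Parasite proliferation within erythrocytes, 72 h exposure. Endpoint: SYBR Green I fluorescence after overnight lysis at room temperature. Controls: 0.29 uM artemisinin, DMSO.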

A further assay has as its system CP194. In a few lines: as §1
The test system of the next assay is CP201. The procedure, abridged:
as §1

Another assay relates to CP203. In a few lines:
as §1

The next assay relates to CP211. In a few lines: as §1
The subject of the next assay is CP252. The procedure, abridged: as §1
Another assay concerns CP260. The procedure, abridged:
as §1

A further assay has as its system CP268. In a few lines: as §1
The next assay deals with CP286. In a few lines: as §1
In a further assay the test system is CP291. The procedure, abridged: as §1
The test system of the next assay is CP305. In a few lines:
as §1

In the next assay the test system is CP325. The procedure, abridged: as §1
In a further assay the test system is CP329. In a few lines:
as §1

Another assay has as its system DFO2036. The procedure, abridged:
as §1

A further assay concerns DIV14. In a few lines: as §1
The next assay relates to DIV30. The procedure, abridged: as §1
The test system of another assay is ECU. The procedure, abridged: as §1
For the next assay, the system named is HB3. The procedure, abridged: as §1
The next assay deals with ICS. The procedure, abridged:
as §1

For the next assay, the system named is TAB113. In a few lines:
as §1

Records with an inconclusive call do not appear. Calls of active or inactive are those of the source. Calls come from the whole dose curve; as a rule, active = well fitted inhibition curve with a large enough effect; inconclusive = small, poorly fitted or top-dose-only effect; inactive = flat fitted curve, though single readings scatter.
Potency is the fitted concentration of half-maximal effect.

In the case of `O=C(Nc1ccccc1)OC[C@H](CN1CCCCC1)OC(=O)Nc1ccccc1`, the Potency entry with CP185, with CP194, in the assay with CP201, in the assay with CP203, with CP211 and with CP252 was “inactive” each time. In addition, the Potency result with CP260, in the assay with CP268, with CP286, with CP291, in the assay on CP305 and in the assay on CP325 was “inactive” throughout. For the same molecule, the Potency entry in the assay with CP329, in the assay on DFO2036, in the assay on DIV14, in the assay on DIV30, in the assay on ECU and with HB3 was “inactive” each time. For the same molecule, the Potency entry with ICS and in the assay on TAB113 was “inactive” in each case.
As to `Cc1cccc(C)c1NC(=O)[C@H](C)N`, the Potency entry in the assay with CP185, in the assay with CP252, in the assay on CP260, in the assay with CP286, in the assay on DFO2036 and in the assay on ECU was “inactive” in each case. Besides, the Potency entry in the assay on HB3, in the assay with ICS and with TAB113 was “inactive” throughout.
For `CC(=O)O[C@]1(C(C)=O)CC[C@@H]2[C@@H]3C=C(C)C4=CC(=O)CC[C@@]4(C)[C@H]3CC[C@]21C`, the Potency entry in the assay on CP185, with CP194, in the assay on CP201, with CP203, with CP211 and in the assay with CP252 was “inactive” each time. The Potency entry in the assay on CP260, in the assay on CP268, in the assay with CP286, in the assay with CP291, in the assay on CP305 and with CP325 was “inactive” in each case. Further, the Potency entry in the assay with CP329, in the assay with DFO2036, in the assay with DIV14, with DIV30, in the assay on ECU and in the assay on HB3 was “inactive” in each case. In the assay with TAB113, the Potency result was “inactive”.
Consider `CN1C(=O)C[C@H](c2ccccc2)C1=O`, for which the Potency result in the assay on CP194, in the assay with CP201, in the assay on CP203, in the assay with CP211, in the assay with CP252 and in the assay on CP260 was “inactive” each time. Besides, the Potency result in the assay on CP268, with CP286, in the assay with CP291, with CP305, in the assay with CP325 and in the assay with CP329 was “inactive” throughout. Also, the Potency entry with DFO2036, with DIV14, with DIV30, in the assay on ECU, in the assay with HB3 and in the assay with ICS was “inactive” in each case.
Consider `O=C(NC[C@@H](O)CO)c1c(I)c(C(=O)NC[C@@H](O)CO)c(I)c(N(CCO)C(=O)CO)c1I`, for which the Potency result in the assay with CP185, in the assay on CP194, with CP201, in the assay on CP203, with CP211 and with CP252 was “inactive” in each case. The Potency entry with CP260, with CP268, with CP286, in the assay with CP291, in the assay with CP305 and with CP325 was “inactive” throughout. Further, the Potency entry with CP329, in the assay with DFO2036, in the assay with DIV14, with DIV30, in the assay with ECU and in the assay on HB3 was “inactive” in each case. The Potency result with ICS and in the assay on TAB113 was “inactive” each time.
Take `COc1ccc([C@@H]2CC(=O)c3c(O)cc(O[C@H]4O[C@@H](CO[C@H]5O[C@@H](C)[C@@H](O)[C@@H](O)[C@@H]5O)[C@@H](O)[C@@H](O)[C@@H]4O)cc3O2)cc1O`: the Potency entry with CP185, with CP194, in the assay on CP201, in the assay with CP203, in the assay on CP211 and in the assay with CP252 was “inactive” in each case. The Potency result with CP260, in the assay with CP268, with CP286, in the assay on CP291, in the assay on CP305 and in the assay on CP325 was “inactive” in each case. Besides, the Potency entry in the assay with CP329, in the assay on DFO2036, in the assay on DIV14, with DIV30, in the assay on ECU and in the assay with HB3 was “inactive” each time. Further, the Potency result in the assay on ICS and in the assay on TAB113 was “inactive” each time.
As to `C[C@H](N[C@@H](C)COc1ccccc1)[C@H](O)c1ccc(O)cc1`, the Potency result in the assay on CP185, in the assay on CP194, with CP201, in the assay on CP211, in the assay on CP252 and in the assay with CP260 was “inactive” each time. Also, the Potency entry in the assay with CP268, in the assay on CP286, in the assay on CP291, in the assay on CP305, in the assay on CP325 and with CP329 was “inactive” each time. The Potency entry in the assay on DFO2036, in the assay with DIV30, in the assay with ECU, in the assay on HB3, with ICS and in the assay on TAB113 was “inactive” in each case.
For `CC[C@@H]1OC(=O)[C@H](C)[C@H](O[C@@H]2C[C@](C)(OC)[C@H](O)[C@H](C)O2)[C@H](C)[C@H](O[C@@H]2O[C@@H](C)C[C@@H](N(C)C)[C@@H]2O)[C@](C)(O)C[C@H](C)C(=NOCOCCOC)[C@H](C)[C@H](O)[C@]1(C)O`, the Potency result with CP185, with CP194, with CP201, with CP203, in the assay with CP268 and with CP286 was “inactive” throughout. For the same molecule, the Potency entry in the assay with CP291, with CP305, in the assay on CP325, with CP329, in the assay on DIV14 and in the assay on DIV30 was “inactive” each time. Further, the Potency result with ECU, in the assay with HB3, in the assay with ICS and in the assay on TAB113 was “inactive” each time.
In the case of `CC[N+](CC)(CC)CC[C@](O)(c1ccccc1)C1CCCCC1`, the Potency entry in the assay on CP185, in the assay with CP194, in the assay with CP201, in the assay on CP203, in the assay on CP211 and in the assay on CP252 was “inactive” each time. Moreover, the Potency result with CP268, with CP305, in the assay on CP325, with CP329, in the assay on DFO2036 and in the assay on DIV30 was “inactive” each time. For the same molecule, the Potency entry with ECU and with TAB113 was “inactive” throughout.
On to `CC(=O)[C@@]1(O)CC[C@H]2[C@H]3C[C@@H](C)C4=CC(=O)C=C[C@]4(C)[C@@]3(F)[C@@H](O)C[C@]21C`, for which the Potency entry with CP185, in the assay on CP194, in the assay on CP201, in the assay on CP203, with CP211 and in the assay on CP252 was “inactive” throughout. For the same molecule, the Potency entry in the assay on CP260, in the assay on CP268, with CP286, with CP291, in the assay on CP305 and in the assay on CP325 was “inactive” in each case. In addition, the Potency result with CP329, in the assay on DFO2036, in the assay with DIV14, in the assay with DIV30, in the assay with ECU and in the assay on HB3 was “inactive” in each case. Besides, the Potency result in the assay on TAB113 was “inactive”.
For `CC(=O)N(C[C@@H](C)C(=O)O)c1c(I)cc(I)c(N)c1I`, the Potency entry with CP185, in the assay with CP252, with CP260, in the assay with CP286, in the assay with DFO2036 and in the assay on ECU was “inactive” throughout. Moreover, the Potency result with HB3, in the assay on ICS and in the assay with TAB113 was “inactive” each time.
As to `COC(=O)C1=C(C)NC(C)=C(C(=O)OC(C)C)[C@H]1c1cccc2nonc12`, the Potency result with CP185, in the assay on DFO2036 and in the assay with DIV30 was “inactive” throughout. The Potency with ICS is 3.55 µM (active).
As to `CO[C@]1(NC(=O)C2SC(=C(C(N)=O)C(=O)O)S2)C(=O)N2C(C(=O)O)=C(CSc3nnnn3C)CS[C@H]21` (stereo partly specified), the Potency entry in the assay on CP185, with CP194, in the assay with CP201, in the assay on CP203, in the assay with CP211 and with CP252 was “inactive” each time. In addition, the Potency result in the assay on CP260, in the assay on CP268, in the assay with CP286, in the assay with CP291, in the assay with CP305 and in the assay with CP325 was “inactive” throughout. Also, the Potency entry with CP329, in the assay on DFO2036, in the assay with DIV14, in the assay on DIV30, with ECU and in the assay on HB3 was “inactive” throughout. Moreover, the Potency result in the assay on ICS and with TAB113 was “inactive” in each case.

The values above are taken from PubChem BioAssay (NCATS).
